Source: PubChem
Shiga toxin inh = A qHTS for Small Molecule Inhibitors of Shiga Toxin; inhibition, % at 38.7 µM; actives 9.2% (n = 290,000); Vero cells, Shiga toxin protein synthesis inhibition reporter; in the data active = inhibition mostly above about 28%, no sharp cut-off; inactive = mostly below about 43%
Cycloheximide cs = Cycloheximide Counterscreen for Small Molecule Inhibitors of Shiga Toxin; max response, %; cell reporter, cycloheximide protein synthesis inhibition counterscreen; actives 12% (n = 300,000); in the data active = max response mostly above about 13%, no sharp cut-off; inactive = mostly below about 14%; also: read at 38.3 µM for the half of the compounds with a filed dose
Marburg entry inh = qHTS for inhibitors of binding or entry into cells for Marburg Virus. actives 1.8% (n = 300,000). Potency, µM (highest dose often 37.8 µM), most hits filed as inhibitors. Marburg virus pseudotyped entry inhibition, cell reporter. AID 540276, 2011; calls by dose curve; tested in HEK293 cells
LASV entry inh = qHTS for Inhibitors of binding or entry into cells for Lassa Virus. Lassa virus pseudotype entry inhibition, cell reporter. Potency, µM (top dose mostly 37.9 µM), usual class: inhibitors. actives 1.2% (n = 300,000). AID 540256, 2011; calls by dose curve; tested in HEK293 cells; also: nearly all actives have a fitted effect of over 50% in size
Numbers stand for hits; n = inactive; u = inconclusive; x = not tested or not shown. Shown are actives, neighbours in structure and some others; about 12% of the full set was active somewhere.

SMILES	Shiga toxin inh	Cycloheximide cs	Marburg entry inh	LASV entry inh
Cc1cc(C)c2sc(NC(=O)C3=COCCO3)nc2c1	120	60	u	u
COc1ccc(NC(=O)c2cnc3sccn3c2=O)cc1	43	27	n	n
Cc1ccc(N(C(=O)c2nsc(Cl)c2Cl)C(C(=O)NC2CCCC2)c2ccc(O)cc2)cc1C (stereo not given)	n	n	u	1.6µM
COc1ccccc1OCC(=O)NNC(=O)C(=O)N1CCCC1	n	n	n	n
CC(C)NC(=O)CCc1nnc(Cc2cccc(C(F)(F)F)c2)o1	92.2	28.3	u	n
COc1ccc(OC)c(-n2c(=S)[nH]c3c(sc(=S)n3-c3ccccc3)c2=O)c1	n	n	n	n
O=C(NCc1cccc(C(F)(F)F)c1)C1CCN(c2ncccn2)CC1	n	n	n	n
CN(CC(=O)NCc1cccs1)CC(=O)Nc1ccc(F)c(F)c1F	n	n	n	n
CC(C)C[C@H](NC(=O)[C@H](CO)NC(=O)[C@@H]1CCCN1C(=O)[C@H](Cc1ccc(O)cc1)NC(=O)[C@H](CC(C)C)NC(=O)[C@H](CC(C)C)NC(=O)[C@@H]1CCCN1C(=O)[C@@H](NC(=O)[C@H](CO)NC(=O)[C@H](CO)NC(=O)[C@H](CO)NC(=O)[C@H](CO)NC(=O)[C@@H]1CCCN1C(=O)[C@@H](NC(=O)[C@@H](N)CO)C(C)C)[C@@H](C)O)C(=O)N[C@@H](C)C(=O)N[C@@H](CC(C)C)C(=O)N1CCC[C@H]1C(=O)N[C@@H](C)C(=O)N1CCC[C@H]1C(=O)O	n	n	x	x
Cc1ccc(/C=C2\SC(=S)N(CCC(=O)NCCCN3CCOCC3)C2=O)cc1	n	n	u	n
NCCCCNS(=O)(=O)c1cccc2c(Cl)cccc12	x	x	4µM	x
O=C(Nc1ccc2c(c1)OCO2)Nc1ccc2c(c1)OCO2	75.3	29.4	x	x
Cc1ccccc1NC(=O)C1COc2ccccc2O1 (stereo not given)	x	n	x	x
COc1ccc(/C=N/NC(=O)c2ccc(Br)o2)cc1Cn1cc([N+](=O)[O-])cn1	77	39	n	u
CCOC(=O)C1(CC2CCCCO2)CCN(Cc2cc3ccccc3[nH]2)CC1 (stereo not given)	n	n	u	10µM
CCC(C)C(NC(=O)/C(=C\c1ccccc1)NC(=O)c1ccc(OC)cc1)C(=O)O (stereo not given)	n	n	n	n
CCOC(=O)c1cccc(NC(=O)c2ccco2)c1	28	41	u	n
COc1cc(OC)c(C(=O)O/N=C(\N)c2ccc(C)cc2)cc1OC	n	15	7.9µM	u
NC(=O)c1sc2nc(-c3ccco3)ccc2c1N	110.2	37.3	n	n
Cc1c(C(=O)NCc2ccco2)sc2nc(-c3ccccc3)cn12	66	54	x	x
COc1ccccc1CNc1nc2nc(C)c(Cl)c(C)n2n1	x	x	u	n
CC(/C=C1\N=C(SCc2ccccc2)SC1=O)=C\c1ccccc1	n	n	n	n
O=C(CN1CCCc2ccccc21)NCCc1ccc(F)cc1	n	n	n	n
O=C(Nc1ccc([N+](=O)[O-])cc1)Nc1ccc2c(c1)OCCO2	129	55	u	u
COc1ccc(NC(=O)c2coc3ccccc23)cc1OC	71.2	20.4	u	u
SMILES	Shiga toxin inh	Cycloheximide cs	Marburg entry inh	LASV entry inh
Cc1cc(C(=O)COC(=O)C2=COCCO2)c(C)n1-c1ccccc1	x	x	5.6µM	2.2µM
CC(=O)C(Cc1ccccc1)NC(=O)CN1CCN(Cc2ccccc2)CC1 (stereo not given)	n	n	n	n
O=C(OCc1csc(-c2ccccc2)n1)c1ccc(O)cc1	116	37	n	n
O=C(Nc1cccnc1)c1ccc(C(=O)Nc2cccnc2)cc1	n	n	n	n
CCOc1ccc2nc(COC(=O)c3cccc([N+](=O)[O-])c3)c(C(C)=O)[n+]([O-])c2c1	n	n	u	n
CC(=O)Oc1ccc(N2C(=O)C3C4C=CC(CC4)C3C2=O)cc1[N+](=O)[O-] (stereo not given)	n	n	x	x
COC(=O)C(N)Cc1ccc(Cl)cc1 (stereo not given)	x	x	u	n
CC1Cc2ccccc2N1C(=O)c1ccc(F)c(S(=O)(=O)N2CCOCC2)c1 (stereo not given)	x	x	n	n
COc1cccc(-c2nc3ccc(C(=O)N4CCCC(O)C4)cc3o2)c1 (stereo not given)	112	59	n	u
Cc1ccccc1Nc1nc(N)nc(CSc2ccc(F)cc2)n1	112	48	x	x
COc1ccc(C(=O)CCC(=O)Nc2ccc(OC)c(Cl)c2)cc1	x	x	x	n
O=C(c1ccc(N2CCCCC2)c([N+](=O)[O-])c1)N1CCN(S(=O)(=O)c2ccccc2)CC1	x	x	n	u
CCn1nc(C)c(CCN(C)C(=O)Nc2cc(Cl)c(OC)cc2OC)c1C	x	x	x	n
CC(=O)c1c(C)[nH]c(C(=O)Nc2ccccc2Cl)c1C	46.4	n	n	n
COc1ccc(N=C2O/C(=C/c3sc(=S)n(CC4CCCO4)c3O)N=C2C#N)cc1 (stereo not given)	n	n	u	n
O=[N+]([O-])c1ccc(NC(=S)N2CCc3ccccc32)cc1	42	n	n	u
O=C(CCNC(=O)C1CCN(S(=O)(=O)c2ccc(F)cc2)CC1)NCc1ccccc1Cl	n	n	x	x
O=C1[C@H]2[C@H]3[C@H](O)[C@H](O)C/C(=N\OC[C@@H](O)COCc4ccco4)[C@H]3CC[C@H]2C(=O)N1C1CCCCC1	x	x	n	x
S=C(Nc1ccccc1)Nc1ccccc1-n1cccc1	n	22	x	x
COc1cccc(N(CC(=O)NC2CCCCC2)C(=O)CCC(=O)Nc2nccs2)c1	n	n	n	n
Cc1ccc(S(=O)(=O)NNC(=S)Nc2ccccc2)cc1	n	23	u	n
COc1ccc(/C=C/C(=O)OCC(=O)NCc2ccco2)c(OC)c1	n	n	n	n
CCOC(=O)c1ccc(NC(=O)c2c(NCc3ccc(OC)c(OC)c3OC)sc3c2CCC(C)C3)cc1 (stereo not given)	x	x	x	n
CC(=O)Nc1ccc(Nc2nc3ccccc3nc2NS(=O)(=O)c2ccc(Cl)c([N+](=O)[O-])c2)cc1	x	x	n	u
Cc1ccc(-c2nc3ccccn3c2NCc2ccc3c(c2)OCO3)cc1	54	45	u	u
SMILES	Shiga toxin inh	Cycloheximide cs	Marburg entry inh	LASV entry inh
Cc1ccc(Nc2c(-c3ccc(N4CCOCC4)cc3)nc3c(C)cccn23)cc1	x	x	u	n
CCCC(=O)Nc1cc(C)c(NC(=O)c2ccncc2)cn1	n	n	n	2.8µM
COc1ccc2[nH]c(-c3ccccc3)cc2c1	88	74	8.9µM	n
CCCCCCCc1cc2ccccc2c2c(C(=O)OC)c(C(=O)OC)c(C(=O)OC)n12	x	x	n	u
COC(=O)C1CCN(S(=O)(=O)c2cc3c4c(c2)CCN4C(=O)CC3)CC1	x	x	n	n
O=C(CC(=O)NCc1ccccc1)NCc1ccccc1	n	n	n	n
CC1CCN(C(=O)CNC(=O)Cc2ccccc2)CC1	30	23	x	x
CN(C)/C=C1/C(=O)N(c2ccc([N+](=O)[O-])cc2)N=C1c1ccccc1	83	34	n	u
COCCCNC(=O)CSc1nc(-c2cccc(F)c2)[nH]c1-c1ccccc1	x	x	n	n
CCCCNC(=O)CNC(=O)c1cccs1	n	n	n	n
Cc1noc(C)c1CSCC(=O)N1CCN(c2ccc([N+](=O)[O-])cc2)CC1	n	n	u	u
COC1OC(O)C(NC(=O)C(F)(F)F)CC1O (stereo not given)	x	x	n	n
O=C(NC1CCCCC1)c1cc(-c2cccs2)on1	117	50	n	u
Cc1ccc(OCC(=O)Nc2cccc(S(=O)(=O)N3CCCCCC3)c2)cc1C	x	x	n	n
O=C(Nc1cnc2sccn2c1=O)c1ccccc1Cl	n	40	n	n
CCc1nc(SCC(=O)Nc2ccc(N(C)C)cc2)c2ccccc2n1	n	n	x	x
Cc1nc2ccccc2nc(C)c1=NOCc1ccccc1Cl	86	39	u	n
CC(C)N(CCCNC(=O)c1nn(C)c2c1CS(=O)(=O)c1ccccc1-2)Cc1ccccc1	n	n	u	n
Cc1ccc(NC(=O)c2ccc(OC(=O)C(C)Oc3ccc(Cl)cc3C)cc2)cc1 (stereo not given)	61	43	u	u
CC(=O)c1ccc(OCc2cc(C(=O)N3CCCCC3c3cccnc3)no2)cc1 (stereo not given)	81	54	n	n
